According to PubChem BioAssay (NCATS):
Several values for one entry are separate records, joined by “and”; a condition that tells them apart may be missing. Equal values may be shown once. Values without a mark were called inactive. Records with an inconclusive call do not appear. Activity calls are given as the source filed them. Unless noted, the call rests on the fitted dose curve; in most records, active means well fitted curve in the direction sought with a large enough effect; inconclusive means small, poorly fitted or top-dose-only effect, or another doubt; inactive means no such curve, though single readings can be large; an effect the other way counts as inactive or inconclusive.

Target: Tumor susceptibility gene 101 protein (Homo sapiens) (UniProt Q99816)
Sequence (Q99816 whole entry, looked up): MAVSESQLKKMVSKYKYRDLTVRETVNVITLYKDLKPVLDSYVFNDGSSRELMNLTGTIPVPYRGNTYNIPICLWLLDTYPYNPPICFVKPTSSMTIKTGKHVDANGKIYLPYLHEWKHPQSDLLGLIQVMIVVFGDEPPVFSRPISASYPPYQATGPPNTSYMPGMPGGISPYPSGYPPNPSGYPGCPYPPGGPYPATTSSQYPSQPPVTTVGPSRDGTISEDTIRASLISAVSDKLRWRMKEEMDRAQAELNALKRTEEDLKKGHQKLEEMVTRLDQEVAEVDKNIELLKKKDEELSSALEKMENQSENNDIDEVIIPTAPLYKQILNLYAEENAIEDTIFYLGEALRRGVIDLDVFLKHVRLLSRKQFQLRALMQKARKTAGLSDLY
Experiment: qHTS Assay for Iinhibitors of HIV-1 Budding by Blocking the Interaction of PTAP/TSG101: Hit Validation (AID 651600); further: nearly all actives have a fitted effect of over 70% in size; further: potency means the concentration at half of the fitted maximal effect
Conditions: PTAP peptide/TSG101 UEV interaction, biochemical assay; series mostly up to 57.5 µM
Source text: Stages of the HIV-1 replication cycle, specifically virus assembly and release, provide underexploited targets for the development of novel antiviral inhibitors. The late stages of HIV-1 replication are mediated by the Gag precursor protein, Pr55Gag. Expression of Pr55Gag is both necessary and sufficient for the production of virus-like particles from Gag-expressing cells. The Gag protein hijacks key host proteins involved in endocytic machinery of the host cell to promote endosomal processing and viral budding. The budding process requires a direct interaction between a […] (PTAP) motif in the p6 domain of Gag and the cellular endosomal sorting protein known as Tsg101. In this way, the Gag PTAP motif promotes the host cells to recruit viral particles to the plasma membrane where the new viral particles are released, effectively turning the host cells into viral factories. A fluorescence anisotropy assay has been developed to quantitatively measure the PTAP-Tsg101 interaction which can be used to screen for inhibitors of this interaction.
NIH Molecular Libraries Probe Production Network [MLPCN]
NIH Chemical Genomics Center [NCGC]
PI Name: Dr. Eric Freed, NCI
Two uL of the Tsg101 binding domain in buffer (10 mM HEPES pH 7.5; 0.15 M NaCl, 0.01% Tween 20; 3 mM EDTA;0.1 mM TCEP) was dispensed into Greiner black MB 1536-well plates (final concentration 10 uM). Then, 23 nL of compounds or DMSO were delivered to each well using a pin tool. Finally, 2 uL of a FITC-labeled peptide containing the PTAP motif (1) in the same buffer was dispensed (50 nM final concentration) and the binding was allowed to proceed for 20 min. at r.t. Fluorescent polarization was determined using FITC excitation and polarized emission filters on a Perkin Elmer Viewlux.
Keywords: Tsg101, PTAP, Gag, HIV, fluorescent polarization, MLSMR, MLPCN, NIH Roadmap, qHTS, NCGC

Row | Compound | Potency
1 | CC(C)C[C@H]1C(=O)N2CCC[C@H]2[C@]2(O)O[C@](NC(=O)[C@@H]3C=C4c5cccc6[nH]cc(c56)C[C@H]4N(C)C3)(C(C)C)C(=O)N12 | inactive
2 | COc1ccc(N2C(=O)NC(=O)/C(=C\c3cn(C)c4ccccc34)C2=O)cc1 | inactive
3 | Nc1ccc2c3c(cccc13)-c1ccccc1-2 | 9.19 µM (active)
4 | CN1Cc2c(c(C#N)c(N)n(C)c2=S)CC1(C)C | 32.6 µM (active)
5 | N#CCN1CCN(c2ccc(C(F)(F)F)cc2)CC1 | inactive
6 | COc1cccc2c1C(=O)c1c(O)c3c(c(O)c1C2=O)CC(O)(C(C)=NO)CC3OC1CC(N)C(O)C(C)O1 (stereo unspecified) | 10.3 µM (active)
7 | Cc1cc(N2CCCC2)ccc1C=C(C#N)C#N | inactive
8 | CCOC(=O)c1c(/N=C/c2c(O)n(-c3ccccc3F)c(=S)[nH]c2=O)sc2c1CCCC2 | 16.3 µM (active)

Tested on: not listed separately
Experiment: qHTS assay for small molecule agonists of the antioxidant response element (ARE) signaling pathway (AID 651741; active means well fitted activation curve with a large enough effect in the signal ratio; the % refers to the signal ratio; further: potency means the concentration at half of the fitted maximal effect; on activation: % of control where 0% means no effect)
Conditions: HepG2 ARE-bla reporter, beta-lactamase FRET ratio, 16 h; series mostly up to 96 µM
Summary of the method: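 Beta-lactamase reporter under ARE control in HepG2 cells, 2,000 per well, was induced by 16 h compound treatment at 37 C. Read-out was fluorescence from LiveBLAzer B/G FRET substrate after 2 h at room temperature.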

Row | Compound | Potency
9 | O=C(O)CN(CCN(CC(=O)O)CC(=O)O)CC(=O)O | inactive
10 | [Cl][Sn]([c]1ccccc1)([c]1ccccc1)[c]1ccccc1 | 0.486 µM (active)
11 | CO | 42.2 µM (active)

Tested on: not listed separately
Experiment: qHTS assay for environmental chemicals that activate the Aryl hydrocarbon Receptor (AhR) signaling pathway (AID 651777); further: nearly all actives have a fitted effect of over 15% in size; further: potency means the concentration at half of the fitted maximal effect; on activation: % of control where 0% means no effect
Conditions: 1A2-DRE human hepatoma cells, luciferase, 24 h; activation: hits give high values
Summary of the method: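 1A2-DRE human hepatoma reporter line; 1,200 cells/well; cmpd or DMSO 24 h, 37 C/5% CO2; One-Glo 30 min RT; luciferase lum.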

Row | Compound | activation [%] | Potency
12 | CCC[CH2][Sn]([CH2]CCC)([CH2]CCC)[O]C(=O)c1ccccc1 | -10.5 | –
13 | CC[C@H](C)[C@H]1O[C@]2(C=C[C@@H]1C)C[C@@H]1C[C@@H](C/C=C(\C)[C@@H](O[C@H]3C[C@H](OC)[C@@H](O[C@H]4C[C@H](OC)[C@@H](NC)[C@H](C)O4)[C@H](C)O3)[C@@H](C)/C=C/C=C3\CO[C@@H]4[C@H](O)C(C)=C[C@@H](C(=O)O1)[C@]34O)O2 | -12 | –
14 | [Cl][Sn]([c]1ccccc1)([c]1ccccc1)[c]1ccccc1 | -11.4 | –
15 | Cc1c2ccccc2c(C)c2c1ccc1ccccc12 | – | 25.1 µM (active)

Target: Peroxisome proliferator-activated receptor alpha (Homo sapiens) (UniProt Q07869)
Sequence (Q07869 whole entry, looked up): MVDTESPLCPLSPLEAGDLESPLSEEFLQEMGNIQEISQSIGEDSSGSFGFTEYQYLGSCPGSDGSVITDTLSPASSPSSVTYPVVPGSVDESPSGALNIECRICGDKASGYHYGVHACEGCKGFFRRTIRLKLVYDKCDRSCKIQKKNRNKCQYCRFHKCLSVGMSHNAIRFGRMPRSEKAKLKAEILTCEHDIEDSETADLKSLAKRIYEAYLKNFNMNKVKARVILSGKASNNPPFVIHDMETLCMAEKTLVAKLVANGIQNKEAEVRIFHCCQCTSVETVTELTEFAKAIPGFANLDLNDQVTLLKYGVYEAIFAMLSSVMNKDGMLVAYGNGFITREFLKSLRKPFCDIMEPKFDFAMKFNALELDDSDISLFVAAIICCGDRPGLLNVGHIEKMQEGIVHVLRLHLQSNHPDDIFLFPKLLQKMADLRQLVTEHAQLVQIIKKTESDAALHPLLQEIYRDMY
Experiment: qHTS assay for small molecule agonists of the peroxisome proliferator-activated receptor alpha (PPARalpha) signaling pathway (AID 651778); further: % of control where 0% means no effect
Conditions: PathHunter PPARalpha complementation, chemiluminescence, 6 h; max response: hits give high values
Summary of the method: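 Chemiluminescence from complemented enzyme reported PPARalpha activation in cells after 6 hr of compound treatment at 37 C. The detection reagent was incubated for 60 min at room temperature, and compounds were scored as agonists.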

Row | Compound | max response [%]
16 | CCC[CH2][Sn]([CH2]CCC)([CH2]CCC)[O]C(=O)c1ccccc1 | -0.767
17 | CC[C@H](C)[C@H]1O[C@]2(C=C[C@@H]1C)C[C@@H]1C[C@@H](C/C=C(\C)[C@@H](O[C@H]3C[C@H](OC)[C@@H](O[C@H]4C[C@H](OC)[C@@H](NC)[C@H](C)O4)[C@H](C)O3)[C@@H](C)/C=C/C=C3\CO[C@@H]4[C@H](O)C(C)=C[C@@H](C(=O)O1)[C@]34O)O2 | 4.77
18 | [Cl][Sn]([c]1ccccc1)([c]1ccccc1)[c]1ccccc1 | -6.19

Tested on: not listed separately
Experiment: qHTS assay for small molecule agonists of the antioxidant response element (ARE) signaling pathway measured by Nrf2-dependant transcriptional activity (AID 720636; active means well fitted curve in the direction sought with a large enough effect in the repeat runs; an effect the other way counts as inactive or inconclusive; further: potency means the concentration at half of the fitted maximal effect;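 on activation: HepG2 cells with an ARE-driven luciferase reporter; % of control where 0% means no effect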)
Conditions: ARE-luc HepG2, Nrf2 luciferase reporter, 16 h; series mostly up to 92.4 µM
Summary of the method: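 Cells: ARE-luc HepG2 with Nrf2-responsive luciferase. Medium contained 1% dialyzed FBS. Compound exposure lasted 16 hr at 37 C and 5% CO2, followed by ONE-Glo luciferase detection.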

Row | Compound | Potency
19 | CC/C(=C(\c1ccc(O)cc1)c1ccc(OCCN(C)C)cc1)c1ccccc1 | inactive
20 | CC[C@H](C)[C@H]1O[C@]2(C=C[C@@H]1C)C[C@@H]1C[C@@H](C/C=C(\C)[C@@H](O[C@H]3C[C@H](OC)[C@@H](O[C@H]4C[C@H](OC)[C@@H](NC)[C@H](C)O4)[C@H](C)O3)[C@@H](C)/C=C/C=C3\CO[C@@H]4[C@H](O)C(C)=C[C@@H](C(=O)O1)[C@]34O)O2 | inactive
21 | [Cl][Sn]([c]1ccccc1)([c]1ccccc1)[c]1ccccc1 | 0.486 µM (active)

Tested on: not listed separately
Experiment: qHTS assay for small molecule agonists of the antioxidant response element (ARE) signaling pathway measured by Nrf2-dependant transcriptional activity - cell viability counter screen (AID 720653; active means well fitted curve in the direction sought with a large enough effect in the repeat runs; an effect the other way counts as inactive or inconclusive; further: potency means the concentration at half of the fitted maximal effect)
Conditions: ARE-bla HepG2 viability, CellTiter-Glo ATP luminescence, 16 h; max response: hits give low values
Summary of the method: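 Cytotoxicity counter screen: intracellular ATP quantified by CellTiter-Glo luminescence in the same ARE-bla HepG2 plates, after 16 h compound exposure and a 2 h beta-lactamase substrate step.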

Row | Compound | Potency
22 | CCC[CH2][Sn]([CH2]CCC)([CH2]CCC)[O]C(=O)c1ccccc1 | 3.98 µM (active)
23 | CC/C(=C(\c1ccc(O)cc1)c1ccc(OCCN(C)C)cc1)c1ccccc1 | 25.1 µM (active)
24 | CC[C@H](C)[C@H]1O[C@]2(C=C[C@@H]1C)C[C@@H]1C[C@@H](C/C=C(\C)[C@@H](O[C@H]3C[C@H](OC)[C@@H](O[C@H]4C[C@H](OC)[C@@H](NC)[C@H](C)O4)[C@H](C)O3)[C@@H](C)/C=C/C=C3\CO[C@@H]4[C@H](O)C(C)=C[C@@H](C(=O)O1)[C@]34O)O2 | 25.1 µM (active)
25 | [Cl][Sn]([c]1ccccc1)([c]1ccccc1)[c]1ccccc1 | 0.891 µM (active)

Tested on: not listed separately
Experiment: qHTS Assay for Identifying Gametocytocidal Compounds (AID 743244); further: potency means the concentration at half of the fitted maximal effect;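 on max response: on the % scale 0 is the no-effect control and ±100 the full control effect; actives lower the fluorescent signal which means gametocytes are killed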
Conditions: P. falciparum 3D7 stage III-V gametocytes, alamarBlue, 72 h; max response: hits give low values
Summary of the method: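 A resazurin-based viability read-out was applied to mature P. falciparum gametocytes: 72 h compound treatment, then 24 h dye incubation, with falling fluorescence signalling gametocytocidal effect.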

Row | Compound | Potency | max response [%]
26 | COC12CC[C@@]3(C[C@@H]1C(C)(O)C(C)(C)C)[C@H]1Cc4ccc(O)c5c4[C@@]3(CCN1CC1CC1)[C@H]2O5 (stereo partly specified) | 31600 nM (active) | –
27 | O=C(O)CN(CCN(CC(=O)O)CC(=O)O)CC(=O)O | – | 12.5
28 | COC(=O)C[C@](O)(CCCC(C)(C)O)C(=O)O[C@@H]1C(OC)=CC23CCCN2CCc2cc4c(cc2[C@H]13)OCO4 (stereo partly specified) | 83.3 nM (active) | –
29 | CC[C@@]1([C@@H]2O[C@@H]([C@H]3O[C@@](O)(CO)[C@H](C)C[C@@H]3C)C[C@@H]2C)CC[C@H]([C@]2(C)CC[C@]3(C[C@H](O)[C@@H](C)[C@@H]([C@@H](C)[C@@H](OC)[C@H](C)C(=O)O)O3)O2)O1 (stereo in doubt) | 891 nM (active) and 166 nM (active) | –
30 | COC(C(=O)C(O)C(C)O)C1Cc2cc3cc(OC4CC(OC5CC(O)C(O)C(C)O5)C(O)C(C)O4)c(C)c(O)c3c(O)c2C(=O)C1OC1CC(OC2CC(OC3CC(C)(O)C(O)C(C)O3)C(O)C(C)O2)C(O)C(C)O1 (stereo unspecified) | 1120 nM (active) | –
31 | CCC(C(=O)O)C1OC(C(C)C(O)C(C)C(=O)C(CC)C2OC3(C=CC(O)C4(CCC(C)(C5CCC(O)(CC)C(C)O5)O4)O3)C(C)CC2C)C(C)CC1C (stereo unspecified) | 60.5 nM (active) | –
32 | CC[C@@H](C(=O)[C@@H](C)[C@@H](O)[C@H](C)[C@@H]1O[C@@H]([C@@H](CC)C(=O)O)CC[C@@H]1C)[C@H]1O[C@]2(C=C[C@@H](O)[C@]3(CC[C@@](C)([C@H]4CC[C@](O)(CC)[C@H](C)O4)O3)O2)[C@H](C)C[C@@H]1C | 235 nM (active) | –
33 | C[C@@H]1[C@H](O)[C@@H](C)/C=C/C=C/CC/C=C/C=C/C=C/C=C/[C@H](O[C@H]2O[C@@H](C)[C@H](O)[C@@H](N)[C@H]2O)CC2O[C@](O)(C[C@@H](O)[C@H](O)CC[C@@H](O)C[C@@H](O)C[C@@H](O)CC(=O)O[C@H]1C)C[C@H](O)[C@H]2C(=O)O | – | -9.77
34 | CN(C)C(=O)CCSC(SCCC(=O)O)c1cccc(/C=C/c2ccc3ccc(Cl)cc3n2)c1 (stereo unspecified) | – | 41.4
35 | C=Cc1c(C)c2cc3nc(cc4[nH]c(cc5nc(cc1[nH]2)C(C)=C5CCC(=O)OC)c(CCC(=O)O)c4C)[C@@]1(C)C3=CC=C(C(=O)OC)[C@H]1C(=O)OC | 894 nM (active) | –
36 | C[C@H]1[C@@H](OC(=O)CCC(=O)O)O[C@@H]2OC3(C)CC[C@H]4[C@H](C)CC[C@@H]1[C@@]24OO3 | 66.2 nM (active) | –
